About 83,000 compounds went through this panel and 20% of them were active in at least one assay; those are over-represented in the sample as a whole.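 How to read the values: 0–100, growth inhibition (40 = 60% inhibited); 0, no net growth; -100 to 0, cell death (-40 = 40% of starting cells died; -100 = all dead).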 A number with no mark means an inactive call. Calls of active or inactive are those of the source.
What follows are compounds tested on HT29 colon (assay: NCI-60 one-dose screen, 48 h (100 = growth as untreated, 0 = no growth, -100 = all killed)). Details: 10 µM unless noted.
Protocol: Growth inhibition of the HT29 human tumor cell line is measured as a screen for anti-cancer activity. Cells are grown in 96 well plates and exposed to the test compound for 48 hours. Compounds are tested at a single concentration, which is 10^-5 M for most compounds. The reported endpoint is percent growth (GI% or GIPRCNT), where numbers from 0 - 100% represent growth inhibition, and numbers from -100% - 0 represent cell death. For example, a value of 40 represents 60% growth inhibition. A value of 0 means no net growth occurred over the course of the experiment. A value of -40 indicates 40% of cells at the beginning of the experiment died by the end of the experiment. A value of -100 means all cells are dead at the end of the experiment.
NCI-60 Human Tumor Cell Lines Screen was performed using the standard one-dose NCI protocol, which is described in more detail at https://dtp.cancer.gov/discovery_development/nci-60/default.htm.
Compounds with GIPRCNT values below 10 were considered active. Activity score was based on GIPRCNT using the following formula: […]
Score is 0 for GIPRCNT values of 100 or above, 50 for GIPRCNT values of 0, and 100 for GIPRCNT values of -100.

Row | SMILES | growth
1 | O=C1CC(N2C(=O)/C(=C/C(Cl)=C\c3ccc([N+](=O)[O-])cc3)SC2=S)C(=O)N1c1ccc(Cl)cc1 (stereo not given) | 4.25% (active)
2 | CCOP(=O)(OCC)c1nc(-c2ccccc2)oc1NCc1cccnc1 | 111%
3 | COc1ccc(C/C(C)=C(/c2ccc(OCCN3CCCCC3)cc2)c2ccc(OC(=O)NCc3ccccc3)cc2)cc1 | -87.8% (active)
4 | CC(=O)OC[C@]12CCC(C)(C)C[C@H]1[C@@]1(O)[C@H](O)C[C@@H]3[C@@]4(C)CCCNC(C)(C)[C@@H]4CC[C@@]3(C)[C@]1(C)CC2 | 109%
5 | CCCNC(=O)Oc1ccc(/C(=C(/C)Cc2ccc(OC)cc2)c2ccc(OCCCN(C)C)cc2)cc1 | 25.7%
6 | CC(=O)n1nc(C(=O)OC(C)C)c2cc(C)c(C)cc21 | 97.8%
7 | CCn1c(SCC(=O)c2ccc(Br)cc2)nnc1-c1ccncc1 | 107%
8 | CN1C(=O)N(C)C2Nn3c(s/c(=C\c4ccc(C(F)(F)F)cc4)c3=O)=NC21 (stereo not given) | 109%
9 | C[C@]12C=CC(=O)C=C1CCC1C2[C@@H](O)C[C@@]2(C)C1CC[C@]2(O)C(=O)COC(=O)CCC(=O)O (stereo not given in full) | 105%
10 | COC(=O)CCC(=O)C(=O)OC | -9.41% [10 mM] (active)
11 | CC(C)(C)c1cc(-c2nc3ccc(N4CCN(S(C)(=O)=O)CC4)cc3[nH]2)cc(C(C)(C)C)c1O | 81%
12 | C#CCOc1ccc2ncnc(Nc3ccc(NC(=O)CCl)cc3)c2c1 | -60% (active)
13 | CC12CCC3c4ccccc4CCC3(CO1)C2 (stereo not given) | 100%
14 | Cc1ccc(NC(=S)NNC(=S)NNc2ccccc2)cc1C | 104%
15 | O=C1c2cccnc2C(=O)c2c1c(C(=O)NCCn1ccnc1)c1ccccn21 | 7.18% (active)
16 | C=C1CC[C@@H]2[C@](C)(COC(C)=O)[C@H](OC(C)=O)CC[C@@]2(C)[C@@H]1CC(Sc1ccccc1)C1=CCOC1=O (stereo not given in full) | -39.3% (active)
17 | O=Nc1c(-c2c(O)[nH]c3ncccc23)[nH]c2ccccc12 | 102%
18 | O=C(Cc1ccccc1)Nc1nc(O)c(/C=C2\C(=O)C=Cc3ccccc32)s1 | 111%
19 | Cc1ccc(-c2nc(/C=C3/C(=O)Nc4ccccc43)c3ccccn23)cc1 | 42.3%
20 | Nc1nc2c([nH]1)c1[nH]c3ccccc3c1c1[nH]c3ccccc3c21 | 3.16% (active)

Row | SMILES | growth
21 | CO[C@]12C=C/C(=C(/C(=O)OCc3cccnc3)C(=O)CCCCCCCC[C@@]3(OC)C=C/C(=C(/C(=O)OCc4cccnc4)C(=O)CCCCCCCC1)O3)O2 | 14.5%
22 | Cc1nnc(-n2c(O)cc(=O)n(-c3ccccc3)c2=S)nc1/C=C/c1ccc(N(C)C)cc1 | 24.3%
23 | C#CCn1cnc2c(Nc3cccc(NC(=O)C=C)c3)ncnc21 | 90.6%
24 | CCOC(=O)/C=C1\S/C(=N\Nc2cc(=O)[nH]c3ccc(Cl)cc23)N(c2ccccc2)C1=O | 102%
25 | C#CCOc1cccc(Nc2ncnc3c(NC(=O)C=C)cccc23)c1 | 5.3% (active)
26 | CCCCCCC1(C)NCCO1 (stereo not given) | 106%
27 | CCCCC(=O)Nc1ncc(Cc2ccc(Cl)cc2)s1 | 28.6%
28 | CC(C)(C)n1cc(-c2ccnc(NCCCNS(=O)(=O)c3ccc(F)cc3)c2)c(-c2cccc(F)c2)n1 | 6.93% (active)
29 | O=[N+]([O-])c1ccc(N/N=C(/C(=N/Nc2ccc([N+](=O)[O-])cc2)c2ccccc2)c2ccccc2)cc1 | 16.4%
30 | N#Cc1c(N)nnn1Cc1cc(=O)oc2c1ccc1ccccc12 | 101%
31 | COc1cc2c(c(OC)c1OC)C(=O)CC(c1cccc(NC(=O)c3ccc(Br)cc3)c1)O2 (stereo not given) | 46%
32 | CC[C@]12C=CCN3CC[C@@]4(c5cc(NC(=O)CCC(=O)OCc6cn(Cc7ccc(F)cc7)nn6)c(OC)cc5N(C)[C@H]4[C@@](O)(C(=O)OC)[C@@H]1OC(C)=O)[C@@H]32 | 103%
33 | COc1cc(/C=C\c2cc(/C=C\c3ccc(O)c(OC)c3)n(C(=O)COc3ccc(Cl)cc3Cl)n2)ccc1O | 2.93% (active)
34 | O=C(Cn1cc(CN2CCCCCC2)nn1)Nc1ccc2c(ccn2Cc2ccccc2)c1 | 70.5%
35 | C[C@@H]1CCC[C@H]1CC(N)C(=O)O (stereo not given in full) | 116%
36 | O=C(Cn1c(=O)sc2ccccc21)NNS(=O)(=O)c1ccccc1[N+](=O)[O-] | 99.3%
37 | O=C(Nc1cc(Cl)ccc1O)c1ccc(Nc2ccnc(C(F)(F)F)c2)cc1 | 95.5%
38 | O=C1C(Cl)=C(Nc2ccc(O)cc2)C(=O)N1Cc1ccc(Cl)cc1 | 11%
39 | O=C(c1ccccc1)C1C(=O)N2C(=S)N(c3ccccc3)C(=O)C2C1c1ccc(Cl)cc1 (stereo not given) | 111%
40 | Cc1nc2sc(C(=O)Nc3ccccc3)c(N)c2cc1C(=O)c1ccccc1 | 22.9%

Reference: PubChem BioAssay (NCI)
